High-throughput results (PubChem BioAssay)
HepG2 viability: qHTS for Inhibitors of TGF-b: Cytotox Counterscreen | HepG2 CAGA-GFP viability, ATP luminescence, 18 h | Potency, µM (titrated, usually from 46.1 µM), without a hit: top-dose activity change, negative = cytotoxicity, hits mostly cytotoxic | 410,000 tested, 0.76% active; note: potency is the fitted concentration of half-maximal effect
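HepG2 CAGA-GFP cells (1000/well, DMEM with 1% FBS) received compound, then TGF-beta at 500 pg/mL final, and were incubated 18 hours at 37 degrees C. Viability was read by CellTiter-Glo luminescence. Media-only wells were set as complete cell-killing and DMSO as no toxicity.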
IL-1B inflam inh: qHTS for Inhibitors of Inflammasome Signaling: IL-1-beta AlphaLISA Primary Screen. THP-1 LPS/ATP IL-1B secretion, AlphaLISA, 16 h; hits give low values. 360,000 tested, 4.7% active. activity change, % at 57.5 µM; in the data active = activity change below about -50%; inconclusive = mostly about -30% to -49%; note: % is set by controls: 0 for no effect and ±100 for the full control effect
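THP-1 cells pretreated 1 hr with compounds (up to 57.5 uM final), then stimulated with LPS (250 ng/mL final) plus ATP (1.25 mM final); secreted IL-1B measured by AlphaLISA after 16 hr, decreased signal indicating inhibition.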
TDP1 cell CPT: qHTS for Inhibitors of human tyrosyl-DNA phosphodiesterase 1 (TDP1): qHTS in cells in presence of CPT; chicken DT40 Tdp1-/-;hTDP1 cells + 20 nM CPT, ATP luminescence, 48 h; AID 686979, 2013; Potency, µM (highest dose often 46.2 µM), for inactives: at the highest dose activity change, negative = growth inhibition, hits mostly inhibitors; 420,000 tested, 12% active; note: potency is the fitted concentration of half-maximal effect; % is set by controls: 0 for no effect and ±100 for the full control effect; nearly all actives have a fitted effect of over 55% in size
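Cell growth measured by CellTiter-Glo luminescence after a minimum 48 h, 37 C compound exposure with 20 nM CPT in Tdp1-knockout DT40 cells stably expressing hTDP1, seeded 400/well; qHTS titration format.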
ASM inhibitor: Inhibitors of Secretory Acid Sphingomyelinase (S-ASM): qHTS. placental ASM, HMU-PC fluorogenic substrate, 60 min. 340,000 tested, 0.006% active. Potency, µM (series often up to 57.5 µM), without a hit: at the highest dose activity change, negative = inhibition, usual class: inhibitors; note: potency is the fitted concentration of half-maximal effect
Target sequence (P17405 47-631 limits assumed): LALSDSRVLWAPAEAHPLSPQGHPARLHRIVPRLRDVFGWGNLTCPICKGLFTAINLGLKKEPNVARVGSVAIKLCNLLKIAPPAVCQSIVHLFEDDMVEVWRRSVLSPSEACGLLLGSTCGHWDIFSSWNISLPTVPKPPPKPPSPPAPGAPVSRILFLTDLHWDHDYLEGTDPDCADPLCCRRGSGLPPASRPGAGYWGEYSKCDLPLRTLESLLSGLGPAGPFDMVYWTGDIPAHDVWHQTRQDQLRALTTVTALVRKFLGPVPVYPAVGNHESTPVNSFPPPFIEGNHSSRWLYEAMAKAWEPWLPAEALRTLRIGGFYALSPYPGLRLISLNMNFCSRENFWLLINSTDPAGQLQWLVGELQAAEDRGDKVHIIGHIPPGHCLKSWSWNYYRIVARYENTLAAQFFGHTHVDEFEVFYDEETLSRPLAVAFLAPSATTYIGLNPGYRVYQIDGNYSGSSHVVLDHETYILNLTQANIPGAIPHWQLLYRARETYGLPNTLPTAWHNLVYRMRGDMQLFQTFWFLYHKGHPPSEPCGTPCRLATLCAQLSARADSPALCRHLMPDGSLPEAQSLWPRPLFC
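Steps: dispense placental human ASM, pin compound, wait 10 min at room temperature, add HMU-PC0 substrate at 9 uM final, incubate 60 min at 37 °C, add stop solution raising pH to 10, read fluorescence.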
TGFb SMAD3 inh: qHTS for Inhibitors of TGF-b; AID 588855, 2011; 410,000 tested, 1.2% active; HepG2 CAGA-GFP TGF-b/SMAD3 reporter, GFP fluorescence, 18 h; TGF-beta stimulated, 500 pg/mL final; Potency, µM (series often up to 46.1 µM), for inactives: top-dose activity, negative = inhibition, actives largely listed as inhibitors; note: potency is the fitted concentration of half-maximal effect; % is set by controls: 0 for no effect and ±100 for the full control effect; nearly all actives have a fitted effect of over 65% in size
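GFP signal (ex488/em500-530) from TGF-beta-stimulated HEPG2 CAGA-GFP cells, 500 pg/mL final, 18 h at 37 degrees C in DMEM plus 1% FBS, normalized to unstimulated and DMSO-stimulated controls.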
DT40 TDP1 no CPT: qHTS for Inhibitors of human tyrosyl-DNA phosphodiesterase 1 (TDP1): qHTS in cells in absence of CPT. 420,000 tested, 15% active. Potency, µM (doses to about 46.2 µM), for inactives: top-dose activity change, negative = growth inhibition, actives largely listed as inhibitors. DT40 Tdp1-/- hTDP1 cells, no CPT, ATP luminescence, 48 h. AID 686978, 2013; note: potency is the fitted concentration of half-maximal effect; % is set by controls: 0 for no effect and ±100 for the full control effect; nearly all actives have a fitted effect of over 55% in size
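Chicken DT40 Tdp1-/- cells complemented with human TDP1, screened without camptothecin (DMSO vehicle only), 400 cells/well. Compounds pin-transferred, cells incubated at 37 °C for at least 48 hr. Growth read as ATP-dependent luminescence (CellTiter-Glo, 30 min at RT).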
An asterisk follows results filed as active; ? = inconclusive; . = not tested or not shown. Most compounds without a hit are left out; they make up all but 19% or so of the library. Unless noted, calls come from the whole dose curve; as a rule, active = well fitted curve in the direction sought with a large enough effect; inconclusive = small, poorly fitted or top-dose-only effect, or another doubt; inactive = no such curve, though single readings can be large; an effect the other way counts as inactive or inconclusive.

SMILES | HepG2 viability | IL-1B inflam inh | TDP1 cell CPT | ASM inhibitor | TGFb SMAD3 inh | DT40 TDP1 no CPT
COc1ccc(NC(=O)CSCC(=O)OCc2cccc(OC)c2OC)cc1 | -16.7% | 11.6 | -1.4% | -1.6% | 0.0% | -7.2%
CCOc1ccc(CNC(=O)Cn2ccc3cc(S(=O)(=O)N4CCCCCC4)ccc32)cc1 | -3.4% | ? | 16.4µM* | 2.5% | -7.6% | 25.9µM*
Cc1cc(C(=O)Nc2c[nH]c(=O)[nH]c2=O)ccc1[N+](=O)[O-] | 1.8% | 29.2 | 7.9% | 3.7% | -11.8% | -8.5%
COCC(C)n1c(SCC(=O)NC(=O)Cc2ccccc2)nc2ccccc2c1=O (stereo not given) | 4.8% | 2.6 | ? | 0.8% | 5.6% | -20.9%
CCC1CN(C)C2Cc3c([nH]c4ccccc34)C(=O)CC1C2C(=O)OC (stereo not given) | -27.1% | 7.2 | 23.1µM* | 12.1% | 5.1% | -38.4%
CCCCCCOC(=O)C(C#N)c1nc2ccccc2nc1N1CCN(C)CC1 (stereo not given) | -110.1% | -24.7 | ? | 21.5% | ? | ?
O=C(Nc1ccc(Br)cc1Cl)c1ccc2c(=O)n3c(nc2c1)CCC3 | -30.9% | -8.2 | 20.6µM* | -4.8% | -14.8% | 18.4µM*
O=C(OCC(=O)N1N=C(c2ccc(Cl)cc2)CC1c1ccco1)c1cncc(Br)c1 (stereo not given) | -5.9% | ? | ? | -11.8% | -5.0% | 23.1µM*
CSc1nccc(-c2cc(Cl)c3c(c2)CC(CNC(=O)c2ccc(C)nc2)O3)n1 (stereo not given) | . | . | -6.2% | . | . | -3.9%
CCC(C)(C)NC(=O)/C=C/c1ccc(OC)c(S(=O)(=O)N2CCOCC2)c1 | -4.1% | 0.0 | -23.7% | 1.9% | -4.1% | ?
CCOC(=O)N1CCN(Cc2cc(=O)oc3ccc4ccccc4c23)CC1 | -2.0% | -2.4 | 23.1µM* | -15.1% | 3.2% | ?
O=S(=O)(NCC1CCCO1)c1ccc(Cl)c2ccccc12 (stereo not given) | -36.3% | -0.1 | ? | . | -19.8% | ?
COc1ccc(C(CC(=O)Nc2ccc(OC)c(OC)c2)N2Cc3ccccc3C2=O)cc1 (stereo not given) | -10.7% | . | ? | . | ? | ?
O=C(COC(=O)/C=C/c1ccccc1)NCCNC(=O)COC(=O)/C=C/c1ccccc1 | 1.5% | -16.3 | -15.0% | 5.9% | 0.4% | -12.5%
CCNC(=S)Nc1cc(OCC)c(NC(=O)c2ccco2)cc1OCC | -2.6% | 0.7 | ? | -0.4% | -27.0% | ?
CN(C)c1ccc(/C=C/c2ccnc3c(-c4ccccc4)cccc23)cc1 | -19.9% | . | 11.2µM* | . | 14.6% | ?
CC(C)Sc1ncc(Cl)c(C(=O)Nc2nnc(C(C)C)s2)n1 | -2.5% | . | -21.0% | . | -8.0% | -10.2%
O=C(NCCN1C(=O)S/C(=C\c2ccc(Cl)cc2)C1=O)c1ccc(F)c(S(=O)(=O)N2CCOCC2)c1 | -8.3% | 34.5 | 6.51µM* | -1.0% | ? | 5.8µM*
O=C(CCN1CCN(c2ccccc2F)CC1)Nc1ccc(F)cc1 | 2.6% | 5.5 | -28.6% | -1.1% | 4.4% | ?
Cc1ccc(S(=O)(=O)N2[C@H](CC(=O)c3cccs3)OC[C@@H]2C(C)C)cc1 | . | 29.9 | ? | . | . | 18.4µM*
Cc1ccc(NC(=O)CN2CCN(Cc3ccccc3)CC2)cc1Cl | 6.1% | 0.7 | -24.4% | -1.6% | -4.7% | 29.1µM*
CC(=O)OCC(NC(=O)C(Cc1ccccc1)NC(=O)OC(C)(C)C)C1OC(n2cc(F)c(=O)[nH]c2=O)C(OC(C)=O)C1OC(C)=O (stereo not given) | 4.5% | . | . | . | -1.1% | .
COc1cccc(N2C(=O)CC(NNC(=O)c3cccs3)C2=O)c1 (stereo not given) | 28.7% | 11.1 | 5.2% | 4.7% | 27.1% | -6.3%
CCOC(=O)Cc1c(C)nc2cc(-c3ccc(C(C)(C)C)cc3)nn2c1C | 0.3% | . | ? | . | 1.9% | 14.6µM*
COc1cccc(Cn2c(=O)n(CC3CCC(C(=O)N4CCCCC4)CC3)c(=O)c3sccc32)c1 (stereo not given) | -30.3% | . | ? | . | ? | ?
SMILES | HepG2 viability | IL-1B inflam inh | TDP1 cell CPT | ASM inhibitor | TGFb SMAD3 inh | DT40 TDP1 no CPT
COCCNC(=O)C1(C)Cc2c(-c3cccc(C(N)=O)c3)ccnc2O1 (stereo not given) | -15.4% | 71.8 | ? | . | -9.2% | -19.1%
CN(C)c1ccc(NC(=O)Cn2cc(S(=O)(=O)Cc3ccccc3Cl)c3ccccc32)cc1 | -21.3% | . | ? | . | . | 8.2µM*
Cc1nn(CC(O)CN2c3ccccc3Sc3ccccc32)c(C)c1Br (stereo not given) | -120.9% | -11.2 | ? | -9.5% | 12.6µM* | ?
CC1(C)CC(=O)CC2(C1)NCC(c1ccccc1)c1c2[nH]c2ccccc12 (stereo not given) | -15.5% | -68.5* | ? | -2.1% | -17.5% | ?
O=C(Cc1ccccc1Cl)Nc1cccc(S(=O)(=O)N2CCCCCC2)c1 | -1.5% | -51.9* | -6.9% | -1.8% | -14.2% | -5.7%
CN1/C(=C\C(=O)C[n+]2cccc(Br)c2)C(C)(C)c2ccccc21 | -26.2% | -1.7 | 4.61µM* | -1.8% | -18.6% | 5.8µM*
O=C1C2C(C(=O)N1/N=C/c1ccc(N3CCCCC3)o1)C1C=CC2C12CC2 (stereo not given) | -22.8% | -26.1 | 18.4µM* | 29.6% | -8.4% | 14.6µM*
CCCNC(=O)C1(C)CCCN(Cc2ccccc2-c2ccccc2)C1 (stereo not given) | -21.8% | 22.8 | ? | . | -12.2% | ?
CCc1ccc(CN(C)Cc2nc(Cc3ccc(OC)c(OC)c3)no2)nc1 | -4.9% | 0.0 | 16.4µM* | 4.6% | -0.5% | ?
Cc1ncc(C(O)c2ccc(N(C)C)cc2)n1Cc1ccccc1 (stereo not given) | -0.2% | -2.3 | ? | . | -12.6% | 23.1µM*
COc1cc(/C=C/C(=O)Nc2ccc(OC)c(S(=O)(=O)N3CCOCC3)c2)ccc1OC(F)F | 0.3% | -19.6 | 18.4µM* | ? | ? | 16.4µM*
CN1CCN(c2ncncc2-c2ccc(N(C)C)cc2)CC1 | . | . | ? | . | . | -10.4%
C=CCn1c(=N)n(CC(=O)OC)c2ccccc21 | 5.3% | 19.9 | 1.8% | 1.4% | 11.3% | -2.2%
COc1ccc(S(=O)(=O)Nc2cc3c4c(c2)CC(=O)N4CCC3)cc1C | -21.2% | 19.5 | ? | 5.1% | 15.1% | ?
COc1cccc(CN2CCC(n3cc(C(=O)N4CCCCC4)nn3)CC2)c1OC | . | . | 3.2% | . | . | -10.5%
